A selection: hits, their analogues and other compounds. The true share with any hit is near 18%.
TDP1 cell noCPT: qHTS for Inhibitors of human tyrosyl-DNA phosphodiesterase 1 (TDP1): qHTS in cells in absence of CPT; 420,000 compounds, 15% hits; DT40 Tdp1-/- hTDP1 cells, no CPT, ATP luminescence, 48 h; Potency, µM (titrated, usually from 46.2 µM), for the others: top-dose activity change, negative = growth inhibition, usual class: inhibitors; AID 686978, 2013; note: nearly all actives have a fitted effect of over 55% in size
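Chicken DT40 Tdp1-/- cells complemented with human TDP1, screened without camptothecin (DMSO vehicle only), 400 cells/well. Compounds pin-transferred, cells incubated at 37 °C for at least 48 hr. Growth read as ATP-dependent luminescence (CellTiter-Glo, 30 min at RT).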
PLK1 PBD inh: blocks phosphopeptide binding to human PLK1 polo-box domain; Plk1 PBD binding of FITC phosphopeptide, fluorescence polarization; Potency, µM, for inactives: max response, negative = inhibition, usual class: inhibitors; 360,000 compounds, 2.8% hits; AID 720504; note: series mostly up to about 57 µM; nearly all actives have a fitted effect of over 65% in size
TDP1 inh: TDP1 (human) enzyme inhibition. recombinant TDP1, AlphaScreen DNA substrate cleavage. 350,000 compounds, 0.28% hits. Q9NUW8. AID 485290. Potency, µM (series often up to 130 µM), for inactives: at the top dose activity change, negative = inhibition, actives largely listed as inhibitors; note: nearly all actives have a fitted effect of over 40% in size
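Here, a 5' biotin and 3' phosphotyrosine-FITC DNA oligonucleotide reports Tdp1 activity: intact substrate bridges AlphaScreen beads, while cleavage leaves a 3' phosphate and drops signal. All incubations at room temperature.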
KAT2A inh: inhibitors of human GCN5L2 histone acetyltransferase | GCN5L2 HAT assay, ThioGlo1 CoA-SH fluorescence | Potency, µM (titrated, usually from 58.9 µM), for the others: top-dose activity change, negative = inhibition, most hits filed as inhibitors | 390,000 compounds, 0.21% hits | AID 504327
Target sequence (Q92830 whole entry, looked up): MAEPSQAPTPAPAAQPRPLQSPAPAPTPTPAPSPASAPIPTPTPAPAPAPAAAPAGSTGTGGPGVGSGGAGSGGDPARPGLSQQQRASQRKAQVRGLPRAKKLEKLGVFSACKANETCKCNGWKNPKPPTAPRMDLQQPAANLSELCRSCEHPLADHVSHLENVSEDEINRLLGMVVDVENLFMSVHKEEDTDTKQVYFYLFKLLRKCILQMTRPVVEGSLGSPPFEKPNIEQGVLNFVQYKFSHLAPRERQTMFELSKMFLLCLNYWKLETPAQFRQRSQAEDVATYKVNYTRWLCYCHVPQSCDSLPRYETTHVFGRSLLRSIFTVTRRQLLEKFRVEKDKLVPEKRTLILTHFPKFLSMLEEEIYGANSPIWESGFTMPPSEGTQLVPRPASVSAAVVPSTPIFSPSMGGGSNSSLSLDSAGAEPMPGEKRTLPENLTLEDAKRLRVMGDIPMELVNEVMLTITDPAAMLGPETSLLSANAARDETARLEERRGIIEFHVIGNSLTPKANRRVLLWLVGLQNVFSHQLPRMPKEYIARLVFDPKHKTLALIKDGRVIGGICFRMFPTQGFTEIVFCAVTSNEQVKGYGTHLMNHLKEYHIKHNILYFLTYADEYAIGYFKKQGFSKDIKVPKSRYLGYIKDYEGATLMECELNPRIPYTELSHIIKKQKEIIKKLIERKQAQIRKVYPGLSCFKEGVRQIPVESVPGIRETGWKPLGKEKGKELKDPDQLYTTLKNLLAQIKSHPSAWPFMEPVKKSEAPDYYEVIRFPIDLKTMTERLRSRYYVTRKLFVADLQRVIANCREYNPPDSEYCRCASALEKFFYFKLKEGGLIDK
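Free CoA generated was detected with ThioGlo1 (50uM) fluorescence at Ex340nm/Em540nm, read immediately and after 20 min at room temperature. Enzyme, 20 nM in HEPES pH 7.5 buffer, saw compounds 15 min before adding 75uM H3(1-25) peptide and 70uM acetyl-CoA.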
TDP1 cell CPT: DT40-hTDP1 cell growth loss with CPT. 420,000 compounds, 12% hits. AID 686979. Potency, µM (series often up to 46.2 µM), for inactives: at the top dose activity change, negative = growth inhibition, usual class: inhibitors. chicken DT40 Tdp1-/-;hTDP1 cells + 20 nM CPT, ATP luminescence, 48 h; note: nearly all actives have a fitted effect of over 55% in size
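Cell growth measured by CellTiter-Glo luminescence after a minimum 48 h, 37 C compound exposure with 20 nM CPT in Tdp1-knockout DT40 cells stably expressing hTDP1, seeded 400/well; qHTS titration format.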
VDR inhibitor: inhibitors of human vitamin D receptor; VDR-SRC2-3 peptide fluorescence polarization, 2 h; Potency, µM, for inactives: max response, negative = inhibition, actives largely listed as inhibitors; 400,000 compounds, 0.93% hits; AID 504847
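Reagent solutions, kept cold and dark, are dispensed first; compounds are then pinned in at 23 nl, plates briefly spun, and incubated 2 h at ambient temperature. Inhibition of VDR–SRC2-3 peptide binding is read by fluorescence polarization.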
* marks the source's active call; other numbers are inactive results; ? = inconclusive; . = not tested or not shown; [ ] = remark or other dose. Calls come from the whole dose curve; as a rule, active = well fitted curve in the direction sought with a large enough effect; inconclusive = small, poorly fitted or top-dose-only effect, or another doubt; inactive = no such curve, though single readings can be large; an effect the other way counts as inactive or inconclusive. % is set by controls: 0 for no effect and ±100 for the full control effect; potency is the fitted concentration of half-maximal effect.

SMILES | TDP1 cell noCPT | PLK1 PBD inh | TDP1 inh | KAT2A inh | TDP1 cell CPT | VDR inhibitor
CC[n+]1c(-c2ccccc2)csc1Nc1c(C)n(C)n(-c2ccccc2)c1=O | -39% | 0% | 0% | -5% | ? | 4%
COc1ccc(S(=O)(=O)Cc2ccc(C(=O)N3CCCC3)o2)cc1 | 0% | -4% | 3% | -1% | -30% | -17%
O=C(CN1CCCC1)Nc1c2c(nc3ccccc13)N(Cc1ccccc1)CC2 | -30% | -9% | -7% | -5% | 21µM* | 10%
COCCNC(=O)C1CCC(CNS(=O)(=O)c2ccccc2)CC1 (stereo not given) | -18% | -1% | . | -15% | 3% | 5%
CSCCC(C(=O)Nc1c(C)cccc1C)N1CCN(C/C=C/c2ccccc2)CC1 (stereo not given) | 13µM* | -1% | . | . | ? | .
CC(=O)c1ccc(C(C)(C)c2ccc(C(C)=O)s2)s1 | 23µM* | -10% | 6% | -5% | ? | 1%
C=C1CCN(C(CC(C)C)C(=O)OC)S(=O)(=O)c2ccccc21 (stereo not given) | ? | -5% | -3% | -6% | ? | 10%
C=CC(=O)OCCCC | . | . | 6% | . | . | .
CSc1ccccc1NC(=O)CSc1n[nH]c(N)n1 | 2% | -3% | 2% | -3% | 0% | -7%
COC(=O)Cc1cc(=O)n2c(nc3ccccc32)[nH]1 | 9% | -21% | . | . | 6% | 9%
CCCCNCCOCCOc1ccc(Cl)cc1Br | 33µM* | -8% | -7% | -2% | 21µM* | 11%
CC(=O)NCCc1ccc(C(=O)COC(=O)c2cccs2)cc1 | -4% | -1% | . | . | 3% | .
Cn1cc(SCC(=O)Nc2ccc3c(c2)OCCO3)c2ccccc21 | -23% | -8% | 8% | -4% | -30% | 12%
COc1ccccc1NC(=O)CCSc1nc(C)cs1 | -23% | -14% | 3% | 2% | -6% | -11%
COc1ccc(NC(=O)c2oc3ccccc3c2NC(=O)C23CC4CC(CC(C4)C2)C3)c(OC)c1 | 23µM* | . | 6% | -8% | -23% | 9%
CCOC(=O)c1c(C)oc2c1c(C=NCc1ccccn1)c(O)c1ccccc12 | 1.2µM* | -13% | 13% | -18% | 0.92µM* | -6%
COc1ccc(-c2cccc(NS(=O)(=O)c3cc([N+](=O)[O-])c(C)c([N+](=O)[O-])c3)c2)nn1 | -28% | -10% | 13% | -4% | ? | -6%
Clc1cccc(Cc2c(-c3cccc(Cl)c3)nc3c4ccccc4ccn23)c1 | 16µM* | -8% | . | . | ? | .
CC1CCN(C2=C(NS(=O)(=O)c3ccc(Br)cc3)C(=O)c3ccccc3C2=O)CC1 | 18µM* | -19% | 11% | -11% | ? | -25%
O=c1c2ccccc2nc(/C=C/c2ccc(O)cc2)n1CCc1ccccc1 | 8.2µM* | 6% | -5% | -5% | 7.3µM* | -16%
COc1cc([N+](=O)[O-])ccc1NC(=O)CCS(=O)(=O)c1ccc2c(c1)n(C)c(=O)c(=O)n2C | 7% | -3% | -3% | ? | 5% | -9%
CCCCN(C)CCCNC(=O)Cn1ncc2c3ccccc3n(Cc3ccccc3)c2c1=O | ? | . | 0% | -1% | ? | 18%

Compound activity: PubChem, National Center for Advancing Translational Sciences (NCATS)
